Bioassay records from PubChem BioAssay.
Only some compounds are listed: those with a hit (about 4.1% of all), similar ones and a draw of the others.
PolyA inh = yeast polyadenylation inhibition; 300,000 compounds, 0.02% hits; AID 1875; activity score, % at 12 µM; S. cerevisiae SKY197-pL101 polyadenylation reporter, beta-gal luminescence; efflux-impaired pdr1/pdr3 knockout yeast; score 100 = 6 SD above DMSO;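 active means lowest replicate activity score at least 50, where 100 means six control SD above control mean; inconclusive means lowest score under 50 but half or more replicates reach 50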;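 further: yeast exposed to compound for 9 h at 30 °C; higher score means more reporter readthrough which indicates perturbed polyadenylation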
ALR H2O2 inh = blocks human ALR sulfhydryl oxidase activity; P55789; purified ALR, DTT oxidation, H2O2 HRP-luminol luminescence; inhibition, % (concentration not given with the values); 290,000 compounds, 3.8% hits;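 active means mean replicate inhibition above about 79%, with every replicate also reaching it, limit read from the data; inconclusive means only one of the two criteria met; inactive means mean below limit and not every replicate reaching it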
Target sequence (P55789 whole entry, looked up): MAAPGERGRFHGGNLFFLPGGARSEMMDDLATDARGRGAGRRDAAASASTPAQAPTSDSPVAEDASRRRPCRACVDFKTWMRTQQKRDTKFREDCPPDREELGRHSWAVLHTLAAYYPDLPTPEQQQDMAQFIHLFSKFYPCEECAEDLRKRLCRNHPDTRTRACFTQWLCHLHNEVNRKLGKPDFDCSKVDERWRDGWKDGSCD
IDE inh = cellular human IDE inhibition; P14735; HEK cells, FAbetaB cleavage, fluorescence polarization; inhibition, % at 5.59 µM; 320,000 compounds, 0.41% hits;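 active means percent inhibition above the average of all tested compounds plus 3 SD, set per screening campaign, cut at about 16% in these data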;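 further: IDE supplied by intact live HEK cells; FP after avidin binding of uncleaved biotin substrate so inhibition keeps polarization high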
PfM18AAP inh-1 = blocks P. falciparum M18 aspartyl aminopeptidase; recombinant PfM18AAP, H-Glu-NHMec fluorogenic cleavage; 290,000 compounds, 1.2% hits; AID 1822; inhibition, % at 7.35 µM;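 active means inhibition above the campaign mean inhibition over all tested compounds plus 3 SD, cut at about 28% in these data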
CaV13 FRET inh = Primary screen for inhibitors of IQ motif and Ca2+-dependent inactivation inhibitor domain binding in CACNA1D, Förster resonance energy transfer in living cells, … | HEK cells, CFP/YFP FRET ICDI-IQ, plate reader, 10 min; percent FRET-ratio fall versus neutral wells | AID 743397 | 340,000 compounds, 0.098% hits | inhibition, % at 12.3 µM;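 active means mean replicate inhibition of at least 30% and at least 1% of replicates passing that level; inconclusive means only one of the two criteria is met; inactive means neither criterion is met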
IDE act = IDE (human) activation, cell-based; AID 493087; 340,000 compounds, 0.073% hits; HEK cells, FAbeta-B cleavage, fluorescence polarization; 0% vehicle, 100% cell-free pure enzyme wells; activation, % at 5.96 µM;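 active means activation above the mean of all tested compounds plus 3 SD, set per screening campaign, cut at about 17% in these data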
PfM18AAP inh-2 = confirmation of Plasmodium falciparum M18 aspartyl aminopeptidase inhibitors; shares compounds with PfM18AAP inh-1; recombinant PfM18AAP, H-Glu-NHMec fluorogenic cleavage; inhibition, % at 7.35 µM; 2,400 compounds, 28% hits;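 active means mean inhibition over replicate wells above the hit cutoff set for the earlier primary screen, cut at about 29% in these data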
CTSL1 confirm = Cathepsin L (human) inhibition, confirmation | shares compounds with PfM18AAP inh-1 | purified cathepsin L1, Z-Leu-Arg-MCA fluorescence | inhibition, % at 5.96 µM | 2,400 tested, under 10 active | AID 2178;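 active means average inhibition across replicates above the hit cutoff set in the earlier primary screen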
Target sequence (P07711 whole entry, looked up): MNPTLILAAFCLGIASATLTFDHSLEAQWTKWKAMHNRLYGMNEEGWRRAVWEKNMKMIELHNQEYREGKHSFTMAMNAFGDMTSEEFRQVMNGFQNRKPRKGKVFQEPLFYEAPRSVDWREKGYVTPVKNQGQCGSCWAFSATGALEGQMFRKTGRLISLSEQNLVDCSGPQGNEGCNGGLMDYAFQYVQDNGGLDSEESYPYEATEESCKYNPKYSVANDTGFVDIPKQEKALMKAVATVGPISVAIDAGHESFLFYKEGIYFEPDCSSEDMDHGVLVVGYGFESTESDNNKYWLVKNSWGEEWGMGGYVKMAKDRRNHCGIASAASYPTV
Hits are given with their value.

What do the screens show for `COc1ccc(N2CCN(CCCn3c(=S)[nH]c4ncccc4c3=O)CC2)cc1`?
PolyA inh: inactive; ALR H2O2 inh: inactive; IDE inh: inactive; PfM18AAP inh-1: 45; CaV13 FRET inh: inactive; IDE act: inactive; PfM18AAP inh-2: inactive; CTSL1 confirm: inactive

Results for O=C(CSc1nc2[nH]ncc2c(=O)n1-c1ccccc1)NCc1cccs1 ?
PolyA inh: inactive; ALR H2O2 inh: inactive; IDE inh: inactive; PfM18AAP inh-1: 57; CaV13 FRET inh: inactive; IDE act: inactive; PfM18AAP inh-2: 39; CTSL1 confirm: inactive

How did N#Cc1cnn(-c2ccc([N+](=O)[O-])cc2[N+](=O)[O-])c1N do in these assays?
CaV13 FRET inh: inactive

How did CN(CC(=O)Nc1c(Cl)cccc1Cl)C(=O)Cc1ccc2c(c1)CCC2 do in these assays?
PolyA inh: inactive; ALR H2O2 inh: inactive; IDE inh: inactive; CaV13 FRET inh: inactive; IDE act: inactive

Results for CC(=O)c1cccc(N=c2scc(-c3ccc(S(=O)(=O)N4CCOCC4)cc3)n2CCO)c1 ?
PolyA inh: inactive; ALR H2O2 inh: inactive; IDE inh: inactive; PfM18AAP inh-1: 50.5; CaV13 FRET inh: inactive; IDE act: inactive; PfM18AAP inh-2: inactive; CTSL1 confirm: inactive

What do the screens show for `O=c1[nH]nc(CNc2ccc(O)cc2)c2ccccc12`?
PolyA inh: inactive; ALR H2O2 inh: 99.5; IDE inh: inactive; PfM18AAP inh-1: 35.0; CaV13 FRET inh: inactive; IDE act: inactive; PfM18AAP inh-2: inactive; CTSL1 confirm: inactive

How did CCOc1ccccc1NC(=S)Nn1cnnc1 do in these assays?
PolyA inh: inactive; ALR H2O2 inh: inactive; IDE inh: inactive; PfM18AAP inh-1: 74; CaV13 FRET inh: inactive; IDE act: inactive; PfM18AAP inh-2: 56; CTSL1 confirm: inactive

What do the screens show for `O=C(c1ccsc1)N1CCCC(N2CCN(c3cccc(Cl)c3)CC2)C1` (stereo not drawn)?
PolyA inh: inactive; ALR H2O2 inh: inactive; IDE inh: inactive; PfM18AAP inh-1: inactive; CaV13 FRET inh: inactive; IDE act: inactive

Results for NC(=O)c1c(NC(=O)c2cccs2)sc2c1CCCCCC2 ?
PolyA inh: inactive; ALR H2O2 inh: inactive; IDE inh: inactive; PfM18AAP inh-1: inactive; IDE act: inactive

What do the screens show for `CCn1nc(C)c(CNC(=O)CC2C(=O)NCCN2CC(C)(C)C)c1C` (stereo not drawn)?
PolyA inh: inactive; ALR H2O2 inh: inactive; IDE inh: inactive; PfM18AAP inh-1: inactive; CaV13 FRET inh: inactive; IDE act: inactive

How did O=C(c1ccco1)N1CCN(C(=O)N2CCCCC2)CC1 do in these assays?
PolyA inh: inactive; ALR H2O2 inh: inactive; IDE inh: inactive; PfM18AAP inh-1: 90; CaV13 FRET inh: inactive; IDE act: inactive; PfM18AAP inh-2: inactive; CTSL1 confirm: inactive

What do the screens show for `Cc1ccc(C)c(NC(=O)Cc2nc(CNCC(C)C)cs2)c1`?
PolyA inh: inactive; ALR H2O2 inh: inactive; IDE inh: inactive; PfM18AAP inh-1: inactive; CaV13 FRET inh: inactive; IDE act: inactive

How did COC(=O)C1=C/C=C\CN(C(c2ccccc2)c2ccccc2)/C=C\1C(=O)OC do in these assays?
CaV13 FRET inh: inactive

How did CC1(C)CC2(CC(c3ccccc3F)c3ccc(O)c(O)c3O2)NC(=S)N1 (stereo not drawn) do in these assays?
PolyA inh: inactive; ALR H2O2 inh: 99.0; IDE inh: inactive; PfM18AAP inh-1: 49.0; CaV13 FRET inh: inactive; IDE act: inactive; PfM18AAP inh-2: 80.9; CTSL1 confirm: inactive

What do the screens show for `CCCN(CC(=O)Nc1ccccc1C)C(=O)c1nn(CC)c(=O)c2ccccc12`?
ALR H2O2 inh: inactive; IDE inh: inactive; CaV13 FRET inh: inactive; IDE act: inactive

What do the screens show for `CN(C)c1ccc(/C=C2/SC(=O)N(CCN=C3NS(=O)(=O)c4ccccc43)C2=O)cc1`?
PolyA inh: inactive; IDE inh: inactive; PfM18AAP inh-1: inactive; CaV13 FRET inh: inactive; IDE act: inactive

What do the screens show for `C=CCN=C1NC(c2ccc(F)cc2)C(C(=O)OC)=C(C)N1C` (stereo not drawn)?
CaV13 FRET inh: inactive

What do the screens show for `Cc1cc(C)c(C(=O)c2ccccc2)c(C)c1`?
CaV13 FRET inh: inactive; IDE act: inactive

How did O=C(Nc1ccccc1)Nc1ccncc1 do in these assays?
PolyA inh: inactive; ALR H2O2 inh: inactive; IDE inh: inactive; PfM18AAP inh-1: inactive; CaV13 FRET inh: inactive; IDE act: inactive

What do the screens show for `O=C(NNC(=O)c1cc(Cl)ccc1O)c1cccs1`?
PolyA inh: inactive; IDE inh: inactive; PfM18AAP inh-1: 34.8; CaV13 FRET inh: inactive; IDE act: inactive; PfM18AAP inh-2: inactive; CTSL1 confirm: inactive

How did Clc1ccc2c(NCc3ccccn3)ccnc2c1 do in these assays?
PolyA inh: inactive; ALR H2O2 inh: inactive; IDE inh: inactive; PfM18AAP inh-1: inactive; CaV13 FRET inh: inactive; IDE act: inactive

How did COc1cccc(/C=N/Nc2ccnc(=O)[nH]2)c1O do in these assays?
PolyA inh: inactive; ALR H2O2 inh: inactive; IDE inh: inactive; PfM18AAP inh-1: 43.0; CaV13 FRET inh: inactive; IDE act: inactive; PfM18AAP inh-2: inactive; CTSL1 confirm: inactive

What do the screens show for `Fc1ccc(C[n+]2csc3ccccc32)cc1`?
PolyA inh: inactive; ALR H2O2 inh: inactive; IDE inh: inactive; PfM18AAP inh-1: 35.9; CaV13 FRET inh: inactive; IDE act: inactive; PfM18AAP inh-2: inactive; CTSL1 confirm: inactive

How did CCSc1ccccc1C(=O)Nc1ccc(S(=O)(=O)NC(C)=O)cc1 do in these assays?
PolyA inh: inactive; ALR H2O2 inh: 96; IDE inh: inactive; PfM18AAP inh-1: 32; CaV13 FRET inh: inactive; IDE act: inactive; PfM18AAP inh-2: inactive; CTSL1 confirm: inactive

What do the screens show for `Cc1cc(NC(=O)CSCC(=O)N(c2cccc(Cl)c2)C(C(=O)NC2CCCCC2)c2ccc(O)c(O)c2)no1` (stereo not drawn)?
PolyA inh: inactive; ALR H2O2 inh: 99.0; IDE inh: inactive; PfM18AAP inh-1: 57.4; CaV13 FRET inh: inactive; IDE act: inactive; PfM18AAP inh-2: 42.9; CTSL1 confirm: inactive

Results for CCOc1ccc(NC(=O)c2sc3nc(N4CCOCC4)c4c(c3c2N)CC(C)(C)OC4)cc1 ?
PolyA inh: inactive; ALR H2O2 inh: inactive; IDE inh: inactive; PfM18AAP inh-1: 42; CaV13 FRET inh: inactive; IDE act: inactive; PfM18AAP inh-2: inactive; CTSL1 confirm: inactive

How did COc1ccc(Nc2ccnc3ccccc23)cc1 do in these assays?
PolyA inh: inactive; ALR H2O2 inh: inactive; IDE inh: inactive; PfM18AAP inh-1: inactive; CaV13 FRET inh: inactive; IDE act: inactive

What do the screens show for `COc1cccc(/C=N/Nc2nc(Nc3ccc([N+](=O)[O-])cc3)nc(N3CCCC3)n2)c1O`?
PolyA inh: inactive; ALR H2O2 inh: inactive; IDE inh: inactive; PfM18AAP inh-1: inactive; CaV13 FRET inh: inactive
